Assay outcomes as filed in PubChem.
USP30 inh: blocks human USP30 ubiquitin-rhodamine cleavage. purified USP30, Ub-rhodamine cleavage fluorescence. inhibition, % at 25 µM. Q70CQ3. 5.3% of 47,000 active
USP28 block: inhibitors of human USP28 deubiquitinase. Q96RU2. purified USP28, Ub-rhodamine cleavage fluorescence, 30 min. inhibition, % at 25 µM. 3% of 47,000 active. AID 1645857
OTUD3 inh: human OTUD3 deubiquitinase inhibition | Q5T2D3 | purified OTUD3, Ub-rhodamine fluorescence, 2 h | inhibition, % at 25 µM | 0.7% of 47,000 active | AID 1645858
USP17 inh: blocks human USP17 ubiquitin-rhodamine cleavage | purified USP17, Ub-rhodamine cleavage fluorescence, 3 h | A8MUK1 | AID 1645855 | inhibition, % at 50 µM | 6.5% of 47,000 active
Target sequence (A8MUK1 whole entry, looked up): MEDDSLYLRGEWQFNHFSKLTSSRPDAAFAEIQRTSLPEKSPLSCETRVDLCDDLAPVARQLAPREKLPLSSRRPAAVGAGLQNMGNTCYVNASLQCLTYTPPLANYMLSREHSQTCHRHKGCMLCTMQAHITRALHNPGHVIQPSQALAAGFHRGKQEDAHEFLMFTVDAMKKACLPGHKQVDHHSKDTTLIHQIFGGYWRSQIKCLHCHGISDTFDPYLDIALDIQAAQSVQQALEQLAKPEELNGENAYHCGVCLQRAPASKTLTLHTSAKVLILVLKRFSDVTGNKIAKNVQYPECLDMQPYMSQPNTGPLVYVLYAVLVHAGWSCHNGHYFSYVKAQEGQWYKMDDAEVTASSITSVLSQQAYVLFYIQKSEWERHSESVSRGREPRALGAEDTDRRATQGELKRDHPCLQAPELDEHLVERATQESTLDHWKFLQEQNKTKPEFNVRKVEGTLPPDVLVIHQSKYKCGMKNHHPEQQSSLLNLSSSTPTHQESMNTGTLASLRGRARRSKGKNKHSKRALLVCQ
Starred values were filed as active, the others as inactive; x = no result shown. Only some compounds are listed: those with a hit (about 12% of all), similar ones and a draw of the others. No stated cut-off is given here; in the data, active means inhibition above about 30%; inactive means the rest.

SMILES | USP30 inh | USP28 block | OTUD3 inh | USP17 inh
CC(C)c1ccc(/C=C/C(=O)N2CCc3ccccc3C2)cc1 | 36* | 29 | 27 | 54*
CC1Cc2ccccc2N1C(=O)COC(=O)/C=C/c1cn(-c2ccccc2)nc1-c1cc2ccccc2oc1=O (stereo unspecified) | -77 | -22 | -25 | -31
Cc1c(-c2noc(-c3ccccc3)n2)nnn1Cc1ccccc1 | 15 | 10 | 8 | 24
Cc1cccc(C(=O)N2CCC(C(=O)c3ccc4c(c3)OCCO4)CC2)c1 | 26 | 30* | 12 | 7
N#Cc1cn(CC(=O)N2CCc3ccccc32)c2ccccc12 | 53* | 52* | 2 | -18
O=C(c1csc(S(=O)(=O)NC2CCCCCC2)c1)N1CCOCC1 | 6 | -1 | -2 | x
Cc1ccc(S(=O)(=O)n2c(C)cc(C(=O)N3CCCCC3)c2C)cc1 | -1 | 1 | -3 | -1
O=C1COc2ccc(S(=O)(=O)N3CCCC(C(=O)N4CCc5ccccc54)C3)cc2N1 (stereo unspecified) | -12 | 4 | -11 | 20
Cc1ccc2nc3c(cc(C(=O)N4CCN(C)CC4)n3Cc3ccccc3)c(=O)n2c1 | 13 | 8 | 2 | 4
Cc1cccc(CN2C(=O)N(Cc3ccccc3)S(=O)(=O)c3ccccc32)c1 | 34* | 15 | 17 | 7
CC(O)/C=C/C1OC(=O)CC1Nc1ccc(CO)cc1 (stereo unspecified) | 0 | 2 | 0 | 44*
CCn1ncc(S(=O)(=O)N2CCCCCC2c2cc(-c3ccc(F)cc3)on2)c1C (stereo unspecified) | 17 | 8 | 8 | 10
Cc1nc(Cn2cccc2C(=O)N2CCc3ccccc32)no1 | -81 | -6 | -1 | -4
Cc1ccc(Cn2nnc3c(=O)[nH]c(C4CCN(C(=O)Cc5ccccc5)CC4)nc32)cc1 | 4 | 7 | -7 | 3
CN1C(=O)c2cc(NC(=O)c3ccccc3Cl)ccc2Oc2ccccc21 | 9 | 80* | -4 | 2
COc1cccc(C(=O)N2CCCN(c3cc(-c4ccccc4)[nH]n3)CC2)c1 | -29 | -14 | -13 | -30
COc1ccccc1C(=O)NC1CCN(c2ccc(F)cc2)C1=O (stereo unspecified) | 7 | 0 | -2 | 1
COc1ccc(NC(=O)CC(c2ccccc2)c2ccccc2)cc1S(=O)(=O)N1CCOCC1 | -18 | -18 | -10 | -11
CC(OC(=O)c1ccc(N2CCCC2=O)cc1)C(=O)Nc1ccc2c(c1)OCCO2 (stereo unspecified) | 20 | 6 | 4 | 43*
CN(C)C=Nc1c(C#N)cnn1-c1ccc([N+](=O)[O-])cc1 | 74* | 19 | -1 | 17
Cc1ccc(-c2ncc(NC(=O)C3CCC3)cn2)cc1 | 4 | 25 | 0 | 1
Cc1ccc(COc2cc(C(=O)NCc3ccccc3)c3ccccc3n2)cc1 | 1 | -8 | -8 | -20
N#Cc1ccc(Cl)cc1NC(=O)COc1cccnc1[N+](=O)[O-] | 31* | 2 | 0 | 50*
COc1ccccc1-c1noc(CCCC(=O)Nc2cccc(F)c2)n1 | -29 | -4 | -20 | -17
CCCCCC1OC(=O)c2c(C)cccc2Oc2ccc(O)c(C=O)c2/C=C/C1O (stereo unspecified) | 73* | 53* | 45* | 81*
SMILES | USP30 inh | USP28 block | OTUD3 inh | USP17 inh
CC(C)c1ccc(NC(=O)c2cc3ncc(Br)cn3n2)cc1 | -38 | -16 | -4 | 52*
O=C(/C=C/c1ccc(F)cc1)N1CCCc2ccccc21 | 16 | 9 | 3 | 2
CN(C)c1ncccc1-c1nc2cc(Cl)c(Cl)cc2s1 | 1 | 4 | 2 | 9
COc1ccc2occ(CC(=O)Nc3nnc(SC)s3)c2c1 | -56 | 3 | 4 | 33*
CCc1ccc2[nH]c(=O)c(CN(C(=O)Nc3ccccc3Cl)C3CCCC3)cc2c1 | 17 | 1 | 7 | 14
Cc1cccc(OCc2nc(-c3ccnc(N4CCCC4)c3)no2)c1 | 18 | 32* | 7 | 10
COc1ccc(C(=O)Nc2ccc(-c3nc4ccccc4[nH]3)cc2)cc1S(=O)(=O)N1CCOCC1 | 50* | 10 | 8 | 51*
O=C(c1scc2c1CCCC2)N1CCN(c2ccccc2O)CC1 | 6 | 4 | -6 | 0
Cc1ccc(NC(=O)c2cnc3c(c2)c(=O)n(C)c(=O)n3C)cc1 | 19 | 0 | -4 | 62*
Cc1cccc(CNC(=O)Cn2cc(-c3nnc(C)o3)c3ccccc32)c1 | 29 | 16 | 21 | 27
